Assay outcomes as filed in PubChem BioAssay.
GC-A act: GC-A stimulated cGMP production enhancers – HEK293 GC-A cells, cGMP TR-FRET, EC30 ANP, primary screen; Atrial natriuretic peptide receptor 1 (Homo sapiens), P16066; 0% at EC30 ANP, 100% saturating ANP; activation, % at 10 µM; 0.14% of 370,000 active; AID 1671463, 2021; in the data active = activation above about 40%
V-ATPase pH: regulators of yeast V-ATPase proton pumping, primary screen, pHLuorin cytosolic pH fluorescence; S. cerevisiae; response, % at 10 µM; 0.37% of 350,000 active; AID 504577, 2011; in the data active = response mostly above about 7.3%, no sharp cut-off; inactive = mostly below about 5.4%; note: actives read high
Rev-erbA mod: modulators of Rev-erb alpha DNA binding, primary screen, biochemical, FITC-DNA, fluorescence polarization, uHTS; 0.79% of 370,000 active; activity, % at 10 µM; Rev-erbα–FITC-DNA binding, 90 min; AID 1259318, 2017; Nuclear receptor subfamily 1 group D member 1 (Homo sapiens), P20393;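 active = activity above about 14%, limit read from the data; passing the limit was not always enough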;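 note: 0% = DMSO wells with 35 nM protein and 100% = DMSO wells with 750 nM protein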
Target sequence (P20393 whole entry, looked up): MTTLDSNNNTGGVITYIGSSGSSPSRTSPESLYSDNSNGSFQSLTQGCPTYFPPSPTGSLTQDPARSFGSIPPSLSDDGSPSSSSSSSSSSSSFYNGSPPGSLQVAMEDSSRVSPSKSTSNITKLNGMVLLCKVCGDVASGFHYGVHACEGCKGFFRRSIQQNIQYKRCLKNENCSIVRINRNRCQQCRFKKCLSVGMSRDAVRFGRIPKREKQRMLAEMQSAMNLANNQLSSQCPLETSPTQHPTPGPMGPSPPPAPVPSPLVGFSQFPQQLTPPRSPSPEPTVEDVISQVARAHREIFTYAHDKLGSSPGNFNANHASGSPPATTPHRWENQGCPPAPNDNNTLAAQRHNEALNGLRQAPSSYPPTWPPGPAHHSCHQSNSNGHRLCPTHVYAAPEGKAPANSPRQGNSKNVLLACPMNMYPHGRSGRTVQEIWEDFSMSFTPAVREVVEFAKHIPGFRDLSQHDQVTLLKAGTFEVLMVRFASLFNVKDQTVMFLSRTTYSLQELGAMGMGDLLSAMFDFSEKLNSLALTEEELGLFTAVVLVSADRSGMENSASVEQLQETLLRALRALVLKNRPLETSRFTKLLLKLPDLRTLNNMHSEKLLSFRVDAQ
GC-B act: human GC-B receptor activators, primary screen, HEK293 GC-B cells, cGMP TR-FRET, EC30 CNP. activation, % at 10 µM. 0.11% of 370,000 active. Atrial natriuretic peptide receptor 2 (Homo sapiens), P20594. 0% at EC30 CNP, 100% saturating CNP. AID 1920062, 2024;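 active = activation at 10 µM reaching about 35% in either raw or pattern-adjusted values, limit read from the data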
PG9 binder: binders of HIV-1 gp120 antibody PG9, primary screen, biochemical, TR-FRET. HIV-1 gp120 / PG9 antibody interaction. TR-FRET gp120-PG9 antibody binding. inhibition, % at 6.7 µM. 0.43% of 360,000 active; in the data active = inhibition above about 8.5%
V-ATPase pH SP: yeast V-ATPase proton pumping modulators, confirmation, S. cerevisiae, pH-sensitive GFP, second cherry-pick; shares compounds with V-ATPase pH; S. cerevisiae pHLuorin cytosolic pH, V-ATPase proton transport; response, % at 10 µM; 2% of 980 active; in the data active = response above about 24%;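 note: plate controls were vehicle wells for no effect and positive control wells for full effect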
PG9 binder conf: binders of anti-gp120 antibody PG9, confirmation, biochemical, TR-FRET; shares compounds with PG9 binder; TR-FRET PG9 antibody binding; inhibition, % at 6.7 µM; 90% of 1,500 active; AID 651571, 2012; in the data active = inhibition above about 9%
PGV04 Ab binding: binders of control antibody PGV04, counter-screen for PG9 antibody binder project, biochemical, TR-FRET, distinct HIV envelope site. shares compounds with PG9 binder. TR-FRET PGV04 antibody-gp120 binding. inhibition, % at 6.7 µM. 95% of 1,500 active. AID 651604, 2012; in the data active = inhibition above about 9.5%
Rev-erbA confirm: modulators of Rev-erb alpha DNA binding, confirmation, biochemical, FITC-DNA, fluorescence polarization, single point | activation, % at 25 µM | 90 min | 61% of 3,000 active | AID 1259319, 2017 | shares compounds with Rev-erbA mod;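 active = activation at or above a set limit, or at least 3 SD above the negative control mean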;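 note: 0% = 35 nM protein with DMSO and 100% = 750 nM protein high control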
* = called active by the depositor. This is a sample that favours compounds with a hit; in the whole collection about 1.6% have one here.

Screening N#CC1=C(N)Oc2c(ccc3cccnc23)C1c1cccnc1 (stereo unspecified) returned GC-A act -0.2, V-ATPase pH 9.7*, Rev-erbA mod -3.2, GC-B act 0.9, PG9 binder -1.8 and V-ATPase pH SP -0.5.
`CCc1nc(SCC(=O)Nc2nccs2)c2oc3ccccc3c2n1` gave GC-A act 7.9, V-ATPase pH 10.1*, Rev-erbA mod 15.1*, GC-B act -2.5, PG9 binder 5.5, V-ATPase pH SP -1.4 and Rev-erbA confirm 18.0*.
COC(=O)[C@]1(CNC(=O)Nc2ccc(C)c(Cl)c2)CC(=O)N(C)[C@@H]1c1ccccc1 was read as GC-A act 4.4, Rev-erbA mod 2.2 and GC-B act 3.0.
For COc1ccc(S(=O)(=O)N2CCN(C(=O)CSc3nc4ccccc4nc3N3CCCCC3)CC2)cc1 the results were GC-A act 0.6, Rev-erbA mod -2.0 and GC-B act -5.4.
For CCc1ccccc1N(C)S(=O)(=O)c1ccc2[nH]cc(C(=O)N3CCc4ccccc43)c(=O)c2c1 the results were GC-A act -4.1, V-ATPase pH 21.6*, Rev-erbA mod 45.3*, GC-B act 8.3, PG9 binder 0.0, V-ATPase pH SP 8.4 and Rev-erbA confirm 26.8*.
`O=C(O)c1cc(NC(=O)c2ccc3c(c2)C(=O)N(Cc2ccccc2)C3=O)cc(C(=O)O)c1` gave GC-A act -1.9, V-ATPase pH 7.6*, Rev-erbA mod 0.2, GC-B act -0.4, PG9 binder -0.3 and V-ATPase pH SP -1.7.
Cc1cc(NC(=O)CSc2nc(-c3ccc(Br)cc3)nc3c2c(=O)n(C)c(=O)n3C)no1 was read as V-ATPase pH 2.1.
CC(C)[C@H](NC(=O)c1ccc(F)cc1)C(=O)NC1=NCCS1 was read as GC-A act -0.2, V-ATPase pH -1.6, Rev-erbA mod -4.8, GC-B act -1.1, PG9 binder -0.1 and V-ATPase pH SP -0.5.
`COc1cccc(C2C(C(=O)c3cc4ccccc4o3)=C(O)C(=O)N2CCN(C)C)c1OC` (stereo unspecified) gave GC-A act 4.2, V-ATPase pH 13.0*, Rev-erbA mod -4.7, GC-B act 1.0, PG9 binder 29.5*, V-ATPase pH SP 0.9, PG9 binder conf 32.7* and PGV04 Ab binding 53.9*.
Screening Cc1cc(=O)oc2cc(OCC3CC(c4ccc(N(C)C)cc4)=NO3)ccc12 (stereo unspecified) returned GC-A act -5.0, V-ATPase pH -4.5, Rev-erbA mod 7.1, GC-B act 0.9 and PG9 binder 0.3.
Cc1nn(CC#N)c(=O)n1-c1ccc(Cl)cc1 was read as GC-A act -0.1, V-ATPase pH 1.4, Rev-erbA mod -8.2, GC-B act 1.3, PG9 binder 0.5 and V-ATPase pH SP -3.7.
`c1ccc(-c2nnc3n2N=C(c2ccc4ccccc4c2)CS3)cc1` gave GC-A act 1.8, Rev-erbA mod 6.2 and GC-B act 5.5.
For COC(=O)c1cc(Br)c(=O)n(-c2cc(C)on2)c1 the results were GC-A act 1.5, V-ATPase pH 8.0*, Rev-erbA mod 6.4, GC-B act 2.7, PG9 binder 9.8*, V-ATPase pH SP -2.5, PG9 binder conf 20.6* and PGV04 Ab binding 26.3*.
Screening COc1cccc(C2C(C(=O)c3ccco3)=C(O)C(=O)N2CCN(C)C)c1OC (stereo unspecified) returned GC-A act 2.4, V-ATPase pH 0.8, Rev-erbA mod -0.5, GC-B act 2.4 and PG9 binder 0.3.
`C/C(=N\NC(=O)Cc1cccs1)c1ccco1` gave GC-A act 6.0, Rev-erbA mod -0.8 and GC-B act 7.0.
Cc1ccccc1Nc1nc(N)nc(CSc2nc3ccccc3c(=O)n2CCCO)n1 was read as GC-A act -1.0, V-ATPase pH -2.6, Rev-erbA mod 6.1, GC-B act -3.6 and PG9 binder -0.8.
For Brc1ccc(-c2nc3ccccc3s2)s1 the results were GC-A act -1.3, V-ATPase pH -3.2, Rev-erbA mod 2.3, GC-B act -20.2 and PG9 binder -0.5.
For O=C(NC1CCCCCC1)c1ccc(OCC2CCCO2)cc1 (stereo unspecified) the results were GC-A act 0.5, V-ATPase pH 7.8*, Rev-erbA mod -5.9, GC-B act 8.2, PG9 binder -0.8 and V-ATPase pH SP 1.4.
For Cc1cc(=O)oc2cc(NC(=O)c3c(Cl)cnn3C)ccc12 the results were GC-A act -6.2, V-ATPase pH 9.2*, Rev-erbA mod 20.9*, GC-B act -3.3, PG9 binder 0.9, V-ATPase pH SP 0.9 and Rev-erbA confirm 5.3.
Screening O=S1(=O)c2ccc(Br)cc2OC[C@@H](Cc2ccccc2)N1Cc1cn(Cc2ccc(C(F)(F)F)cc2)nn1 returned GC-A act -1.9, Rev-erbA mod -9.2 and GC-B act 4.8.
`Cc1oc(C(C)(C)C)cc1C(=O)Nc1cccc(/C=C\C(=O)O)c1` gave GC-A act -0.4, V-ATPase pH 13.8*, Rev-erbA mod -7.3, GC-B act -9.3, PG9 binder 0.5 and V-ATPase pH SP -3.9.
Screening COc1ccc2cc(S(=O)(=O)N3CCN(C)CC3)ccc2c1 returned GC-A act -2.0, V-ATPase pH 12.6*, Rev-erbA mod 2.9, GC-B act 8.1, PG9 binder 1.0 and V-ATPase pH SP -1.2.
Screening C#CCNC(=O)C1=C[C@H](C(C)(C)C)C[C@H](OCCCCO)O1 returned GC-A act 1.3, V-ATPase pH 15.7*, Rev-erbA mod -2.4, GC-B act 0.3, PG9 binder -0.3 and V-ATPase pH SP 1.7.
For CC1CCN(C(=O)Cn2cnc3c(cnn3C(C)(C)C)c2=O)CC1 the results were GC-A act 1.4, V-ATPase pH 10.9*, Rev-erbA mod -0.8, GC-B act -1.1, PG9 binder 11.2*, V-ATPase pH SP -52.0, PG9 binder conf 7.9 and PGV04 Ab binding 10.2*.
